Screens from PubChem BioAssay.
In the library only some 6.6% were active in any assay of this set; here they are far more common.
HT1080-NT tox: qHTS for induction of synthetic lethality in tumor cells producing 2HG: qHTS for the HT-1080-NT fibrosarcoma cell line. HT-1080-NT fibrosarcoma viability, CellTiter-Glo ATP luminescence, 48 h. Potency, µM (titrated, usually from 46.1 µM), for inactives: at the top dose activity, negative = less viability, hits mostly cytotoxic. actives 1.6% (n = 360,000);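 further: NT is the 2HG producing partner of a matched IDH1 knockdown line; 0% = DMSO-treated cells and -100% = media-only wells without cells; nearly all actives have a fitted effect of over 55% in size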
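HT-1080-NT fibrosarcoma cells (2HG-overproducing), 750 cells/well in RPMI with 5% FBS, dosed after 2 h and incubated 48 h at 37C. CellTiter-Glo luminescence normalized to DMSO and no-cell wells; concentration-response curves fitted and classed.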
KB-3-1 cytotox: qHTS assay for MDR1-selective chemotherapeutics: Primary screen using the parental adenocarcinoma cell KB-3-1 | KB-3-1 viability, CellTiter-Glo ATP luminescence, 72 h | Potency, µM (titrated, usually from 46.1 µM), hits mostly cytotoxic | actives 1.4% (n = 400,000); further: on the % scale 0 is the no-effect control and ±100 the full control effect; nearly all actives have a fitted effect of over 60% in size
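KB-3-1 parental drug-naive adenocarcinoma cells in DMEM/10% FBS, incubated 72 h at 37 C with pin-transferred compounds across a concentration series. Viability by CellTiter-Glo luminescence; concentration-response curves fitted after normalization.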
TGFb inhibitor: qHTS for Inhibitors of TGF-b; AID 588855, 2011; HepG2 CAGA-GFP TGF-b/SMAD3 reporter, GFP fluorescence, 18 h; TGF-beta stimulated, 500 pg/mL final; actives 1.2% (n = 410,000); Potency, µM (doses to about 46.1 µM), inactives show at the highest dose activity, negative = inhibition, actives largely listed as inhibitors; further: on the % scale 0 is the no-effect control and ±100 the full control effect; nearly all actives have a fitted effect of over 65% in size
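Using HEPG2 CAGA-GFP reporter cells at 1000 cells/well, we pinned test compounds, stimulated with recombinant TGF-beta (500 pg/mL final) and measured total well GFP after 18 h.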
KB-V1 MDR tox: qHTS assay for MDR1-selective chemotherapeutics: Primary screen using the drug-selected MDR subline cells KB-V1 | AID 1347076, 2019 | Potency, µM (series often up to 46.1 µM), usual class: cytotoxic | actives 3.4% (n = 400,000) | KB-V1 MDR cells viability, CellTiter-Glo, 72 h; further: on the % scale 0 is the no-effect control and ±100 the full control effect; nearly all actives have a fitted effect of over 60% in size
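KB-V1 MDR subline cells in DMEM (phenol-red free, 10% FBS) exposed to compounds in qHTS concentration series for 72 h at 37 degrees C. Viability read by CellTiter-Glo luminescence; concentration-effect curves fitted after normalization and correction.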
HT1080 IDH1KD tx: qHTS for induction of synthetic lethality in tumor cells producing 2HG: qHTS for the HT-1080-IDH1KD cell line | HT-1080 IDH1 knockdown viability, ATP luminescence, 48 h | Potency, µM (top dose mostly 46.1 µM), for inactives: top-dose activity, negative = toxicity, actives largely listed as cytotoxic | actives 2% (n = 360,000) | AID 686971, 2013;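 further: 0% = DMSO wells and -100% = cell-free medium wells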
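Knockdown cells (IDH1KD HT-1080) received compounds 2 h after plating at 750 cells/well and were kept 48 h at 37 °C in 5% FBS RPMI. A CellTiter-Glo luminescence read gave % activity for curve fitting.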
HepG2 tox: qHTS for Inhibitors of TGF-b: Cytotox Counterscreen; actives 0.76% (n = 410,000); HepG2 CAGA-GFP viability, ATP luminescence, 18 h; Potency, µM (titrated, usually from 46.1 µM), without a hit: at the highest dose activity change, negative = cytotoxicity, usual class: cytotoxic
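CellTiter-Glo luminescence gave cytotoxicity after 18 hours at 37 degrees C. The cells were HepG2 CAGA-GFP in 1% FBS DMEM, stimulated with 500 pg/mL TGF-beta after compound addition. %Activity was normalised to no-cell wells (complete cell-killing) and DMSO (no toxicity), and curves were fitted and classified.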
Starred values were filed as active, the others as inactive; i = inactive; ? = inconclusive; · = no result shown; [ ] = remark or other dose. The call rests on the fitted dose curve; in most records, active means well fitted curve in the direction sought with a large enough effect; inconclusive means small, poorly fitted or top-dose-only effect, or another doubt; inactive means no such curve, though single readings can be large; an effect the other way counts as inactive or inconclusive. Potency means the concentration at half of the fitted maximal effect.

SMILES | HT1080-NT tox | KB-3-1 cytotox | TGFb inhibitor | KB-V1 MDR tox | HT1080 IDH1KD tx | HepG2 tox
CC1CC(C)CN(C(=O)CSc2ncnc3sccc23)C1 (stereo not drawn) | 0% | i | 2% | 21µM* | -5% | -21%
CC(C)C(=O)N1CCN(c2ccc(NC(=O)c3ccc4c(c3)OCCO4)cc2Cl)CC1 | ? | ? | -18% | 2.9µM* | ? | -34%
COc1cc(/C=C/C2=NNC(=O)CC2)cc(OC)c1OC | 8% | 0.52µM* | 0% | ? | 2% | -15%
COc1ccccc1C1NC(c2ccc3c(c2)OCO3)=CC(c2ccccc2O)N1 (stereo not drawn) | · | i | ? | i | · | -29%
COC(=O)[C@@]12C[C@@H](CC(=O)NCCC(C)C)C(=O)N(Cc3cccc4ccccc34)C1=CCC(C)(C)C2 | ? | 21µM* | · | 21µM* | ? | ·
CC12CN3CC(c4ccccc4)(CN(C1)C3c1ccc(Cl)cc1)C2=O (stereo not drawn) | · | i | -16% | i | · | 2%
CCOC(=O)CC1(C)Oc2cc(Cl)ccc2N1S(=O)(=O)c1ccc(C)cc1 (stereo not drawn) | -17% | 18µM* | · | ? | -26% | ·
CCOc1ccccc1NC(=O)Nc1ccc2c(c1)OCO2 | -13% | i | 0% | i | -14% | -22%
COc1cccc(NC(=O)CSc2nnc3[nH]c(=O)cc(-c4ccccc4)n23)c1 | · | · | -14% | · | · | -14%
CC(=O)c1sc(Nc2ccccn2)nc1C | -9% | 15µM* | -1% | ? | -11% | -3%
Cc1c([N+](=O)[O-])cnc(Sc2ccccc2)c1[N+](=O)[O-] | ? | i | 13µM* | i | ? | 20µM*
COc1ccc(NC(=O)CCNC(=O)Cn2cnc3sc4c(c3c2=O)CCCC4)c(OC)c1 | -1% | i | -12% | i | -1% | -13%
CN1C(=O)/C(=C\c2ccccc2F)Sc2ccc(C(=O)NC3CCN(Cc4ccccc4)CC3)cc21 | 21µM* | ? | ? | i | 16µM* | -98%
CCOc1ccc(OCC(=O)NCCS(=O)(=O)N2CCN(c3ccccc3F)CC2)cc1 | · | · | -9% | · | · | -21%
Cc1ccc(C(=O)N(c2ccc(C)cc2)S(=O)(=O)c2ccc(Cl)cc2)cc1 | · | i | ? | ? | · | -18%
CCOC(=O)c1ccc(N2C(=O)c3n[nH]c(C)c3C2c2ccc(OC)cc2)cc1 (stereo not drawn) | ? | i | 3% | 5.2µM* | ? | -26%
Nc1nnc(SCC(=O)Nc2cccc(S(=O)(=O)N3CCOCC3)c2)s1 | 6% | i | ? | i | 7% | -20%
Cc1oc(-c2ccc(C(=O)Nc3cc(F)ccc3F)cc2)nc1COc1ccccc1 | · | i | 1% | i | · | -4%
CCOc1ccc(Cc2c(Cl)nc(SC)nc2N(C)C)cc1 | ? | 12µM* | ? | 12µM* | ? | -7%
Cc1ccc(C(=O)Nc2ncc(C)s2)o1 | ? | i | -4% | i | ? | -52%
COc1ccc2[nH]c(=O)c(CN(C(=O)NC3CCCCC3)C3CCCCC3)cc2c1 | -7% | ? | -5% | 10µM* | 1% | 0%
COc1ccc(C(=O)C2CCN(C(=O)Nc3ccc(C)cc3)CC2)cc1 | -23% | i | ? | ? | -1% | -45%
Cc1ccc(-c2nnc(-c3ccc4ccccc4c3)o2)cc1 | ? | ? | -1% | i | 9.2µM* | -1%
CCn1c(=O)cc(SCC(=O)N(C)Cc2ccccc2)c2ccccc21 | -1% | i | 0% | 4.6µM* | -6% | -14%
COc1ccc(/C=N/NC(=O)c2cnccn2)c(OC)c1OC | 0% | i | -17% | i | 0% | -79%
SMILES | HT1080-NT tox | KB-3-1 cytotox | TGFb inhibitor | KB-V1 MDR tox | HT1080 IDH1KD tx | HepG2 tox
CCCC1(c2ccccc2)NC(=O)N(CC(=O)c2[nH]c(C)c(C(=O)OCC)c2C)C1=O (stereo not drawn) | ? | ? | -10% | 23µM* | 1%[9.24 µM] | -4%
O=C(CNC(=O)c1ccccc1F)OCc1nc2ccc(Cl)cc2n1CCO | -3% | i | 10% | i | 1% | -24%
CC1(C)Cc2ccccc2C(/C(=N/O)C(N)=O)=N1 | -14% | i | 31% | i | 2% | 0%
COc1ccc(-n2cc(C(=O)NCc3ccccc3)c3ccccc3c2=O)cc1 | · | · | -6% | · | · | -3%
Cc1ccc(NC(=O)c2cc(-c3ccccc3)nn2-c2ccccc2)cc1 | 2% | ? | -6% | 21µM* | 0% | 0%
COc1ccccc1CNC(=O)CSc1nc(-c2ccc(OC)c(OC)c2)cc(C(F)(F)F)n1 | · | · | -12% | · | · | -33%
COc1cccc(C(=O)Nc2ccc(-n3nncc3-c3ccccc3)cc2)c1OC | · | i | 41% | i | · | 25%
Cc1ccc(CNC(=O)c2cc3c(s2)-c2ccc(Cl)cc2SC3)cc1 | · | i | -4% | i | · | 0%
C[C@@H](NCCCn1cnc2c(OCc3ccccc3)ncnc21)c1cccc2ccccc12 | -29% | i | ? | i | ? | 14µM*
Cc1ccc(C)c(-n2nnnc2Sc2nnnn2-c2ccccc2)c1 | ? | ? | ? | i | 16µM* | -35%
Cc1ccc(-c2noc(CN(C(=O)C(c3ccccc3)c3ccccc3)C(C)C)n2)cc1 | 0% | ? | 0% | 8.2µM* | -17% | 6%
CCCCCCn1c(/C=C/c2ccccc2)nc2ccccc21 | · | · | 16µM* | · | · | -66%
Cc1ccccc1N(C)C(=O)c1noc2c1COc1ccccc1-2 | · | · | -5% | · | · | 3%
Cc1ccc(-n2nc(C(=O)Nc3ccc(Br)cc3C)c(=O)n(C)c2=O)cc1 | · | i | 3% | ? | · | -4%
O=C(c1csc2c1CCCC2)N1CCN(c2ncccn2)CC1 | -14% | i | 8% | 16µM* | -4% | -3%
CCC(=O)Nc1ccc(S(=O)(=O)NCCc2ccccc2)cc1 | 4% | i | -6% | ? | 0% | 1%
CCOC(=O)/C(=N/Nc1ccccc1)c1csc(Nc2ccccc2)n1 | ? | i | ? | ? | ? | -89%
